These results are taken from the supplement of paper PMC6279402.

Where a name gives a salt, the structure may show the parent alone. ± gives the standard deviation of the averaged measurements.

In one experiment the test system is A549. The experiment is described as follows: relative viability (normalised to negative control = 1, bortezomib = 0) (fraction); higher = less cytotoxic. The settings on record: inflammatory serum-free RHB-A with cytokines + LPS; 5 d + 24 h CellTiter-Blue; compound 30 nM; GSK126 pretreatment: 5 uM GSK126.
On to `C[C@]12CC[C@H](O)CC1=CC[C@@H]1[C@@H]2CC[C@]2(C)C(c3cccnc3)=CC[C@@H]12` [Abiraterone], for which the relative viability was 0.893 ± 0.12.

For `O=c1c(O)c(-c2ccc(O)c(O)c2)oc2cc(O)cc(O)c12` [QUERCETIN; Quercetin(Sophoretin); Quercetin dihydrate], the relative viability was 0.89 ± 0.032.

Take `CO[C@H]1C[C@@H]2CC[C@@H](C)[C@@](O)(O2)C(=O)C(=O)N2CCCC[C@H]2C(=O)O[C@H]([C@H](C)C[C@@H]2CC[C@@H](OCCO)[C@H](OC)C2)CC(=O)[C@H](C)/C=C(\C)[C@@H](O)[C@@H](OC)C(=O)[C@H](C)C[C@H](C)/C=C/C=C/C=C/1C` [Everolimus; Everolimus(RAD001)]: the relative viability was 0.647 ± 0.072.

Turning to `C#Cc1cccc(Nc2ncnc3cc(OCCOC)c(OCCOC)cc23)c1`, the relative viability came to 0.81 ± 0.083.

As to `CCC[C@H](NC(=O)/C(C#N)=C/c1cccc(Br)n1)c1ccccc1`, the relative viability was determined as 0.926 ± 0.078.

On to `COc1cc(Nc2ncc(F)c(Nc3ccc4c(n3)N(COP(=O)(O)O)C(=O)C(C)(C)O4)n2)cc(OC)c1OC`, for which the relative viability was 0.929 ± 0.03.

For `CCCS(=O)(=O)Nc1ccc(F)c(C(=O)c2c[nH]c3ncc(Cl)cc23)c1F`, the relative viability came to 0.771 ± 0.062.

Take `CC/C(=C(\c1ccccc1)c1ccc(OCCN(C)C)cc1)c1ccccc1` [Tamoxifen citrate]: the relative viability was 0.967 ± 0.075.

As for `COc1cc2/c(=N/c3ccc(Br)cc3F)nc[nH]c2cc1OCC1CCN(C)CC1` [Vandetanib], the relative viability was determined as 0.923 ± 0.1.

Regarding `N#CCNC(=O)c1ccc(-c2ccnc(Nc3ccc(N4CCOCC4)cc3)n2)cc1`, the relative viability is 0.933 ± 0.027.

`O=c1cc(N2CCOCC2)oc2c(-c3ccccc3)cccc12`: the relative viability turned out to be 0.773 ± 0.033.

Turning to `CN(C)C/C=C/C(=O)Nc1cc2c(Nc3ccc(F)c(Cl)c3)ncnc2cc1O[C@H]1CCOC1` [BIBW2992; BIBW2992(Tovok)], the relative viability was 0.389 ± 0.018.

In the case of `S=c1[nH]cnc2nc[nH]c12` [Mercaptopurine], the relative viability worked out at 0.9493 ± 0.0049.

In the case of `CN(C)c1nc(N(C)C)nc(N(C)C)n1` [Altretamine], the relative viability is 0.861 ± 0.011.

Consider `Cn1cc(-c2ccc3nnc(Sc4ccc5ncccc5c4)n3n2)cn1`, for which the relative viability amounted to 0.807 ± 0.056.

`Nc1nc(N)c2nc(-c3cccc(O)c3)c(-c3cccc(O)c3)nc2n1`: the relative viability was determined as 0.719 ± 0.028.

Turning to `CCCNC(=O)Nc1ccc(Oc2ncnc3cc(OC)c(OC)cc23)cc1Cl`, the relative viability came to 0.713 ± 0.055.

On to `CNC(=O)Nc1ccc(-c2nc(N3CC4CCC(C3)O4)c3cnn(C4CCC5(CC4)OCCO5)c3n2)cc1`, for which the relative viability was determined as 0.424 ± 0.074.

With `N#Cc1c(O)c2c(-c3ccc(-c4ccccc4O)cc3)csc2[nH]c1=O`, the relative viability was 0.86 ± 0.15.

Consider `CC(=O)c1c(C)c2cnc(Nc3ccc(N4CCNCC4)cn3)nc2n(C2CCCC2)c1=O`, for which the relative viability was 0.89 ± 0.074.

In the case of `CC[C@@]1(O)C(=O)OCc2c1cc1n(c2=O)Cc2cc3c(CN(C)C)c(O)ccc3nc2-1` [Topotecan HCl; Topotecan hydrochloride], the relative viability was 0.421 ± 0.033.

`COc1cc2c(Oc3ccc4[nH]c(C)cc4c3F)ncnc2cc1OCCCN1CCCC1` [Cediranib(AZD2171)]: the relative viability was 0.943 ± 0.053.

Regarding `Cn1cnc2c(F)c(Nc3ccc(Br)cc3Cl)c(C(=O)NOCCO)cc21` [AZD6244(Selumetinib)], the relative viability was 0.401 ± 0.0087.

Take `CC(C)C[C@H](NC(=O)[C@H](CCc1ccccc1)NC(=O)CN1CCOCC1)C(=O)N[C@@H](Cc1ccccc1)C(=O)N[C@@H](CC(C)C)C(=O)[C@@]1(C)CO1` [Carfilzomib]: the relative viability is -0.00043 ± 0.0042.

Regarding `Nc1nccc(Oc2ccc(NC(=O)c3c[nH]cc(-c4ccc(F)cc4)c3=O)cc2F)c1Cl`, the relative viability was found to be 0.87 ± 0.13.

In the case of `CNC(=O)CN1CCC(Oc2cc3c(Nc4cccc(Cl)c4F)ncnc3cc2OC)CC1`, the relative viability was determined as 0.536 ± 0.14.

For `NC(=O)c1ccc(-c2nc(-c3ccccn3)c(-c3ccc4c(c3)OCO4)[nH]2)cc1`, the relative viability turned out to be 0.825 ± 0.08.

Regarding `CN(C)Cc1cccc(N=C(c2ccccc2)c2c(O)[nH]c3cc(C(N)=O)ccc23)c1`, the relative viability was 0.984 ± 0.17.

Turning to `Cc1cccc(-c2[nH]c(C(C)(C)C)nc2-c2ccc3nccnc3c2)n1`, the relative viability turned out to be 0.848 ± 0.048.

In the case of `OC[C@H]1O[C@@H](n2cnc3c2N=CNC[C@H]3O)C[C@@H]1O` [Pentostatin], the relative viability came to 0.908 ± 0.068.

Take `CC(C)C[C@H](NC(=O)[C@H](Cc1ccccc1)NC(=O)c1cnccn1)B(O)O` [Bortezomib]: the relative viability is 0.00425 ± 0.0011.

On to `O=C1NC(=O)/C(=C/c2ccc3c(c2)OC(F)(F)O3)S1`, for which the relative viability is 0.939 ± 0.15.

Regarding `O=c1cc(-c2cccc3c2Sc2ccccc2S3)oc(N2CCOCC2)c1`, the relative viability came to 0.781 ± 0.04.

In the case of `C/C=C1\NC(=O)[C@H]2CSSCC/C=C/[C@H](CC(=O)N[C@H](C(C)C)C(=O)N2)OC(=O)[C@H](C(C)C)NC1=O` [Depsipeptide], the relative viability was found to be 0.00208 ± 0.0052.

Regarding `O=C1C(c2c(O)[nH]c3ccccc23)=Nc2ccccc21` [Indirubin; INDIRUBIN], the relative viability is 0.788 ± 0.038.

As to `CCS(=O)(=O)c1cccc(-c2cc(C(=O)NC3CCN(C)CC3)c(C)c3[nH]c4ncc(C)cc4c23)c1`, the relative viability is 0.702 ± 0.12.

With `Cn1cc(-c2ccc3nnc(C(F)(F)c4ccc5ncccc5c4)n3n2)cn1`, the relative viability stood at 0.954 ± 0.11.

The same experiment, now with this note: inflammatory serum-free RHB-A with cytokines + LPS; 5 d + 24 h CellTiter-Blue; compound 30 nM; GSK126 pretreatment: none (vehicle).
With `C[C@]12CC[C@H](O)CC1=CC[C@@H]1[C@@H]2CC[C@]2(C)C(c3cccnc3)=CC[C@@H]12` [Abiraterone], the relative viability stood at 0.869 ± 0.13.

For `O=c1c(O)c(-c2ccc(O)c(O)c2)oc2cc(O)cc(O)c12` [QUERCETIN; Quercetin(Sophoretin); Quercetin dihydrate], the relative viability is 0.911 ± 0.052.

As for `CO[C@H]1C[C@@H]2CC[C@@H](C)[C@@](O)(O2)C(=O)C(=O)N2CCCC[C@H]2C(=O)O[C@H]([C@H](C)C[C@@H]2CC[C@@H](OCCO)[C@H](OC)C2)CC(=O)[C@H](C)/C=C(\C)[C@@H](O)[C@@H](OC)C(=O)[C@H](C)C[C@H](C)/C=C/C=C/C=C/1C` [Everolimus; Everolimus(RAD001)], the relative viability was determined as 0.615 ± 0.033.

As to `C#Cc1cccc(Nc2ncnc3cc(OCCOC)c(OCCOC)cc23)c1`, the relative viability came to 0.823 ± 0.12.

Regarding `CCC[C@H](NC(=O)/C(C#N)=C/c1cccc(Br)n1)c1ccccc1`, the relative viability worked out at 0.929 ± 0.044.

For `COc1cc(Nc2ncc(F)c(Nc3ccc4c(n3)N(COP(=O)(O)O)C(=O)C(C)(C)O4)n2)cc(OC)c1OC`, the relative viability was 0.888 ± 0.056.

For the molecule `CCCS(=O)(=O)Nc1ccc(F)c(C(=O)c2c[nH]c3ncc(Cl)cc23)c1F`, the relative viability stood at 0.725 ± 0.028.

Take `CC/C(=C(\c1ccccc1)c1ccc(OCCN(C)C)cc1)c1ccccc1` [Tamoxifen citrate]: the relative viability was found to be 0.863 ± 0.019.

For the molecule `COc1cc2/c(=N/c3ccc(Br)cc3F)nc[nH]c2cc1OCC1CCN(C)CC1` [Vandetanib], the relative viability came out at 0.924 ± 0.083.

Consider `N#CCNC(=O)c1ccc(-c2ccnc(Nc3ccc(N4CCOCC4)cc3)n2)cc1`, for which the relative viability came out at 0.961 ± 0.042.

Consider `O=c1cc(N2CCOCC2)oc2c(-c3ccccc3)cccc12`, for which the relative viability was 0.819 ± 0.048.

Consider `CN(C)C/C=C/C(=O)Nc1cc2c(Nc3ccc(F)c(Cl)c3)ncnc2cc1O[C@H]1CCOC1` [BIBW2992; BIBW2992(Tovok)], for which the relative viability was found to be 0.374 ± 0.028.

`S=c1[nH]cnc2nc[nH]c12` [Mercaptopurine]: the relative viability was 0.969 ± 0.053.

Consider `CN(C)c1nc(N(C)C)nc(N(C)C)n1` [Altretamine], for which the relative viability came to 0.87 ± 0.045.

Consider `Cn1cc(-c2ccc3nnc(Sc4ccc5ncccc5c4)n3n2)cn1`, for which the relative viability came out at 0.846 ± 0.079.

With `Nc1nc(N)c2nc(-c3cccc(O)c3)c(-c3cccc(O)c3)nc2n1`, the relative viability worked out at 0.683 ± 0.014.

For the molecule `CCCNC(=O)Nc1ccc(Oc2ncnc3cc(OC)c(OC)cc23)cc1Cl`, the relative viability came out at 0.752 ± 0.01.

Regarding `CNC(=O)Nc1ccc(-c2nc(N3CC4CCC(C3)O4)c3cnn(C4CCC5(CC4)OCCO5)c3n2)cc1`, the relative viability was 0.432 ± 0.012.

Consider `N#Cc1c(O)c2c(-c3ccc(-c4ccccc4O)cc3)csc2[nH]c1=O`, for which the relative viability is 0.937 ± 0.13.

As to `CC(=O)c1c(C)c2cnc(Nc3ccc(N4CCNCC4)cn3)nc2n(C2CCCC2)c1=O`, the relative viability worked out at 0.913 ± 0.063.

`CC[C@@]1(O)C(=O)OCc2c1cc1n(c2=O)Cc2cc3c(CN(C)C)c(O)ccc3nc2-1` [Topotecan HCl; Topotecan hydrochloride]: the relative viability stood at 0.383 ± 0.021.

For `COc1cc2c(Oc3ccc4[nH]c(C)cc4c3F)ncnc2cc1OCCCN1CCCC1` [Cediranib(AZD2171)], the relative viability is 0.968 ± 0.019.

With `Cn1cnc2c(F)c(Nc3ccc(Br)cc3Cl)c(C(=O)NOCCO)cc21` [AZD6244(Selumetinib)], the relative viability turned out to be 0.592 ± 0.045.

Regarding `CC(C)C[C@H](NC(=O)[C@H](CCc1ccccc1)NC(=O)CN1CCOCC1)C(=O)N[C@@H](Cc1ccccc1)C(=O)N[C@@H](CC(C)C)C(=O)[C@@]1(C)CO1` [Carfilzomib], the relative viability amounted to 0.0294 ± 0.0064.

Consider `Nc1nccc(Oc2ccc(NC(=O)c3c[nH]cc(-c4ccc(F)cc4)c3=O)cc2F)c1Cl`, for which the relative viability amounted to 0.882 ± 0.16.

For `CNC(=O)CN1CCC(Oc2cc3c(Nc4cccc(Cl)c4F)ncnc3cc2OC)CC1`, the relative viability was 0.525 ± 0.058.

For `NC(=O)c1ccc(-c2nc(-c3ccccn3)c(-c3ccc4c(c3)OCO4)[nH]2)cc1`, the relative viability was 0.814 ± 0.1.

In the case of `CN(C)Cc1cccc(N=C(c2ccccc2)c2c(O)[nH]c3cc(C(N)=O)ccc23)c1`, the relative viability amounted to 0.911 ± 0.16.

In the case of `Cc1cccc(-c2[nH]c(C(C)(C)C)nc2-c2ccc3nccnc3c2)n1`, the relative viability was 0.828 ± 0.086.

For the molecule `OC[C@H]1O[C@@H](n2cnc3c2N=CNC[C@H]3O)C[C@@H]1O` [Pentostatin], the relative viability amounted to 0.918 ± 0.062.

For the molecule `CC(C)C[C@H](NC(=O)[C@H](Cc1ccccc1)NC(=O)c1cnccn1)B(O)O` [Bortezomib], the relative viability stood at 0.015 ± 0.0062.

As to `O=C1NC(=O)/C(=C/c2ccc3c(c2)OC(F)(F)O3)S1`, the relative viability amounted to 0.969 ± 0.17.

Take `O=c1cc(-c2cccc3c2Sc2ccccc2S3)oc(N2CCOCC2)c1`: the relative viability was found to be 0.845 ± 0.035.

For the molecule `C/C=C1\NC(=O)[C@H]2CSSCC/C=C/[C@H](CC(=O)N[C@H](C(C)C)C(=O)N2)OC(=O)[C@H](C(C)C)NC1=O` [Depsipeptide], the relative viability came to 0.00595 ± 0.0056.

As for `O=C1C(c2c(O)[nH]c3ccccc23)=Nc2ccccc21` [Indirubin; INDIRUBIN], the relative viability was determined as 0.796 ± 0.041.

With `CCS(=O)(=O)c1cccc(-c2cc(C(=O)NC3CCN(C)CC3)c(C)c3[nH]c4ncc(C)cc4c23)c1`, the relative viability turned out to be 0.72 ± 0.058.

As to `Cn1cc(-c2ccc3nnc(C(F)(F)c4ccc5ncccc5c4)n3n2)cn1`, the relative viability was 0.904 ± 0.029.
